In PubChem BioAssay AID1159580 (chemical genetic matrix, 2015):
“And” between values parts separate entries of the source, which are not always exact repeats. Equal entries are not always repeated. Hit rate of the full screen: of about 5,500 compounds, about 2,000 (36%) were called active. Another 18% or so got no clear call; they are omitted. Cut-off read from the data, not from the text of the source: active = normalized growth mostly below about 0.91 (no sharp cut-off); inconclusive = no clear call, values can overlap the other calls; inactive = mostly above about 0.92. The list shows a part of the results.

Assay: chemical genetic growth profiling, strain panel (AID 1159580);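 note: tested at 20 µM; growth read once vehicle control cultures reached saturation at 30 °C; 1 = growth at the plate median or of vehicle wells; lower values mean less growth of the strain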
Settings: S. cerevisiae deletion strains, growth OD

Measured: normalized growth

CC(=O)Nc1ccc(O)cc1
inactive: locus YAL021C, strain ccr4, hits give low values 1.02 | locus YAL026C, strain drs2, hits give low values 1.02 | locus YAL030W, strain snc1, hits give low values 1.02 | locus YBL061C, strain skt5, hits give low values 1.02 | locus YBR009C, strain hhf1, hits give low values 1.01 | locus YBR021W, strain FUR4, hits give low values 1.09 | locus YBR023C, strain chs3, hits give low values 1.02 | locus YBR171W, strain sec66, hits give low values 1.02 | locus YBR229C, strain ROT2, hits give low values 0.985 | locus YBR231C, strain swc5, hits give low values 1.02 | locus YBR279W, strain paf1, hits give low values 1 | locus YCL011C, strain gbp2, hits give low values 1.01 | locus YCL016C, strain dcc1, hits give low values 1.01 | locus YCL029C, strain bik1, hits give low values 0.979 | locus YCL069W, strain vba3, hits give low values 1.01 | locus YCR088W, strain abp1, hits give low values 1.01 | locus YDL005C, strain med2, hits give low values 1.02 | locus YDL035C, strain GPR1, hits give low values 0.984 | locus YDL040C, strain nat1, hits give low values 1.01 | locus YDL074C, strain BRE1, hits give low values 1.05 | locus YDL101C, strain DUN1, hits give low values 1.01 | locus YDL134C, strain PPH21, hits give low values 0.985 | locus YDL185W, strain tfp1, hits give low values 0.935 | locus YDL192W, strain arf1, hits give low values 0.981 | locus YDR001C, strain nth1, hits give low values 1.02 | locus YDR069C, strain doa4, hits give low values 1.02 | locus YDR101C, strain arx1, hits give low values 0.988 | locus YDR137W, strain rgp1, hits give low values 1.01 | locus YDR159W, strain sac3, hits give low values 1.01 | locus YDR162C, strain NBP2, hits give low values 0.951 | locus YDR195W, strain ref2 1.01 | locus YDR297W, strain sur2, hits give low values 1.02 | locus YDR318W, strain mcm21, hits give low values 0.973 | locus YDR334W, strain swr1, hits give low values 1.02 | locus YDR335W, strain msn5, hits give low values 1.01 | locus YDR388W, hits give low values 0.988 | locus YDR392W, strain spt3, hits give low values 0.993 | locus YDR502C, strain sam2, hits give low values 1 | locus YEL003W, strain gim4, hits give low values 1.03 | locus YEL037C, strain rad23, hits give low values 1.02 | locus YEL061C, strain CIN8 (second series), hits give low values 1.01 | locus YEL061C, strain CIN8, hits give low values 0.971 | locus YER015W, strain faa2, hits give low values 1 | locus YER016W, strain bim1, hits give low values 0.987 | locus YER110C, hits give low values 0.992 | locus YER111C, strain swi4, hits give low values 1.01 | locus YER155C, strain BEM2 (second series), hits give low values 1.02 | locus YER155C, strain BEM2, hits give low values 0.978 | locus YER167W, strain BCK2, hits give low values 0.991 | locus YFR010W, strain ubp6, hits give low values 1.01 | locus YGL078C, strain dbp3, hits give low values 0.936 | locus YGL086W, strain mad1, hits give low values 0.987 | locus YGL167C, strain pmr1, hits give low values 1.03 | locus YGL173C, strain kem1, hits give low values 1.02 | locus YGL227W, strain vid30, hits give low values 1.02 | locus YGL240W, strain doc1, hits give low values 1.01 | locus YGL248W, strain PDE1, hits give low values 0.982 | locus YGL253W, strain hxk2, hits give low values 1.01 | locus YGR135W, strain pre9, hits give low values 0.996 | locus YGR229C, strain SMI1, hits give low values 0.972 | locus YGR252W, strain gcn5, hits give low values 1.16 | locus YHR013C, strain ard1, hits give low values 1.02 | locus YHR027C, strain rpn1, hits give low values 1.01 | locus YHR030C, strain SLT2, hits give low values 0.985 and 0.986 | locus YHR079C, strain IRE1 (second series), hits give low values 0.987 | locus YHR079C, strain IRE1, hits give low values 0.986 | locus YHR094C, strain hxt1, hits give low values 0.979 | locus YHR129C, strain ARP1, hits give low values 0.977 | locus YHR142W, strain chs7, hits give low values 1.01 | locus YHR200W, strain rpn10, hits give low values 0.983 | locus YIL066C, strain RNR3, hits give low values 0.977 | locus YIL073C, strain SPO22, hits give low values 1.04 | locus YIL125W, strain kgd1, hits give low values 0.944 | locus YIR030C, strain dcg1, hits give low values 0.977 | locus YJL092W, strain hpr5, hits give low values 1 | locus YJL095W, strain BCK1 (second series), hits give low values 1.02 | locus YJL095W, strain BCK1, hits give low values 1 and 0.986 | locus YJL115W, strain asf1, hits give low values 1.02 | locus YJL129C, strain trk1, hits give low values 1.01 | locus YJL134W, strain LCB3, hits give low values 0.981 | locus YJL154C, strain vps35, hits give low values 1.01 | locus YJL164C, strain tpk1, hits give low values 0.997 | locus YJL166W, strain qcr8, hits give low values 1 | locus YJL168C, strain set2, hits give low values 0.975 | locus YJL187C, strain SWE1 (second series), hits give low values 1.01 | locus YJR043C, strain POL32, hits give low values 0.978 | locus YJR066W, strain TOR1, hits give low values 0.99
